D3 antag – antagonists of human D3 dopamine receptor. P35462. D3R cells, DiscoveRx beta-arrestin luminescence, antagonist mode; hits give low values. max response, negative = inhibition, %. 360,000 tested, 2.5% active; in the data active = max response below about -50%; inconclusive = no clear call, values can overlap the other calls; also: % is scaled to controls: 0 for no effect and ±100 for the full control effect
Target sequence (P35462 whole entry, looked up): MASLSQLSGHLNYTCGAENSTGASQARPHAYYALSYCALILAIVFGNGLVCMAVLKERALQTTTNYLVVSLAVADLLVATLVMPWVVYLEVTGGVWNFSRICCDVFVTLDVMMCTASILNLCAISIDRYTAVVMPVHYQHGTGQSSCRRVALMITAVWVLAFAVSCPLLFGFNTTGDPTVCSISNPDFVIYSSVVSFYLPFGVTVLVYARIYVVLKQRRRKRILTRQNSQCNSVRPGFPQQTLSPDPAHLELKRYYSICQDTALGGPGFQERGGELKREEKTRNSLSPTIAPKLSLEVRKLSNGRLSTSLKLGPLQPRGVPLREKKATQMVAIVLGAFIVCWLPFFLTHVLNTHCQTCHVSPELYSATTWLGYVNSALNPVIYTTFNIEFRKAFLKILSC
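Cells expressing the human receptor were seeded at 1500 cells/well, incubated overnight at 37 degrees C in 5% CO2, then exposed to library compounds with dopamine controls for 90 minutes at 37 degrees C before luminescent detection.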
PI5P4Ka inh – inhibitors of human PI5P4K alpha; AID 652105; PI5P4Kalpha enzyme, ADP-Glo luminescence, 60 min; hits give low values; 330,000 tested, 1.2% active; P48426; max response, %; active = max response of -50% or lower; inconclusive = between -30% and -50%; inactive = -30% or higher; also: value at the top dose of about 77 µM; % is scaled to controls: 0 for no effect and ±100 for the full control effect
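Enzyme plus substrate dispensed, test compounds pinned in, then ATP (5 microM final) added. After 60 min at RT, ADP-Glo reagent 1 for 45 min and reagent 2 for 30 min preceded luminescence imaging.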
PI4K2A block – blocks human PI4K2A kinase activity | purified PI4K2A, ADP-Glo luminescence, 1 h; hits give low values | 420,000 tested, 0.13% active | AID 1346378 | activity change, negative = inhibition, % at 76.9 µM; in the data active = activity change below about -50%; inconclusive = mostly about -30% to -49%;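 also: -100% = wells without enzyme as full effect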
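ADP-Glo luminescence measured ADP generated by PI4K2A enzyme (4 ug/mL before mixing) with 1.2 mM PI substrate (pre-mix) and 300 microM ATP (pre-mix). Tris pH7.5 buffer with MgCl2, Triton X-100; 1 h reaction at ambient temperature.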
D3 ag – activates the human D3 dopamine receptor | P35462 | D3R DiscoveRx beta-arrestin cells, luminescence, 90 min | max activation, % | 410,000 tested, 0.58% active; in the data active = max activation above about 30%; also: 0% is about no effect
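Agonist mode: compounds and dopamine controls were applied to plated cells for 90 min at 37 degrees C after an overnight attachment at 1500 cells/well. Luminescent read-out followed 30 - 60 minutes at room temperature with DiscoveRx detection reagent.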
LDHA inh – blocks human lactate dehydrogenase A | AID 1347041 | 480,000 tested, 0.15% active | purified LDHA, NADH/diaphorase-resazurin fluorescence; hits give low values | activity change, % (values are at about 110 or 230 µM); in the data active = activity change below about -30%; inconclusive = mostly about -25% to -30%;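 also: plate controls were DMSO wells for no effect and wells without enzyme for full effect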
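Human LDH5 (2 nM) was incubated with 0.06 mM NADH and 0.2 mM pyruvate for 5 min at room temperature in Tris pH 7.4. Remaining NADH was coupled through diaphorase/resazurin, and resorufin fluorescence was read at 0 and 20 min.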
An asterisk follows results filed as active; ? = inconclusive; . = no result given. Hits are enriched below; roughly 3.3% of the tested compounds scored in any of these assays.

SMILES	D3 antag	PI5P4Ka inh	PI4K2A block	D3 ag	LDHA inh
CCNC(=O)NC(=O)C(C)N1CCN(c2ccccc2)CC1 (configuration not stated)	.	.	.	.	-7
Cc1oc2c(c1C(=O)c1ccc(Cl)cc1)C(=O)C(=O)c1ccccc1-2	?	1	-9	-14	42
Cc1ccc(C(C[N+](=O)[O-])c2c(C)[nH]n(-c3ccccc3)c2=O)cc1 (configuration not stated)	-63*	4	-26	-36	13
CCn1c(SCC(=O)N2CCc3ccccc32)nnc1-c1ccncc1	-22	-11	9	-2	-39*
Cc1ccc2c(c1)COc1c3ccc(C(=O)N[C@@H](CO)C(C)C)cc3nn1-2	0	-7	-6	0	-9
O=[N+]([O-])c1cc(C(F)(F)F)cc2nc3ccccn3c12	.	.	.	.	4
CC(=O)Nc1ccc(C=NNc2ccc([N+](=O)[O-])cc2S(=O)(=O)Nc2ccccc2C(=O)O)cc1	-17	-64*	5	-11	-6
CC1CCN(C(C)C(=O)Nc2ccc(C#N)cc2)CC1 (configuration not stated)	.	.	.	.	-3
Cc1ccn(C(=O)c2cc3c(C)nn(-c4ccccc4)c3s2)n1	-52*	3	3	1	-5
COc1cc(C=C2C(=O)c3ccccc3C2=O)cc(OC)c1OC	0	4	-5	4	-2
O=c1c(C=Nc2cccc(C(F)(F)F)c2)c[nH]n1-c1cccc(Cl)n1	-12	.	0	-1	-11
O=c1cc(CN2CCN(c3ccccc3)CC2)c2cc(Cl)ccc2o1	.	.	.	.	-1
CCc1nc(SCC(=O)N2CCc3ccccc32)c2oc3ccccc3c2n1	9	-3	5	-4	-2
Cc1ccc(S(=O)(=O)N2Cc3ccccc3CC2C(=O)Nc2ccc3c(c2)OCO3)cc1 (configuration not stated)	0	-51*	-22	-2	5
CCCN1CCN(C(=O)c2ccc3[nH]c(C)c(C)c3c2)CC1	-87*	-10	1	-10	0
CN(C)CCC=C1c2ccccc2C=Cc2ccccc21	-120*	-10	3	-95	3
CC(C)c1nnc(NC(=O)c2cc(=O)c3cc(Cl)cc(Cl)c3o2)s1	.	.	.	.	-35*
O=C(C1CCCN(Cc2ccccc2Br)C1)N1CCCCC1 (configuration not stated)	-85*	-1	1	-6	-13
Cc1ccc([C@H]2N[C@]3(CCCN(Cc4ccco4)C3=O)[C@H]3C(=O)N(Cc4ccccc4)C(=O)[C@@H]23)cc1	-7	-2	0	-3	-14
O=C(c1ccc(S(=O)(=O)N2CCOCC2)cc1)N1CCN(c2ccc(F)cc2)CC1	33	-1	8	-2	-3
CCCCOC(=O)Nc1nnc(-c2ccccc2OC)s1	15	-1	3	-5	-3
CC1CCCN(c2nc(-c3cccnc3)nc3scc(-c4ccccc4)c23)C1 (configuration not stated)	17	8	1	34*	4
Cc1ccc(S(=O)(=O)N/N=C2/CC(c3ccccc3)Oc3ccccc32)cc1[N+](=O)[O-] (configuration not stated)	-83*	1	-8	-4	-2
Cc1c(C(=O)O)cnc2c([N+](=O)[O-])cnn12	-15	-55*	-2	-2	-7
COc1ccc(S(=O)(=O)N2CCCC2CNC(=O)C(=O)NC2CCCC2)cc1 (configuration not stated)	30	2	5	1	-1
SMILES	D3 antag	PI5P4Ka inh	PI4K2A block	D3 ag	LDHA inh
CCCCN(CC)CCCNC(=O)c1cc2cc3ccc(OC)cc3nc2o1	-72*	1	-11	-1	-1
O=C(O)C(Cc1ccccc1)N1C(=O)/C(=C/C=C/c2ccco2)SC1=S (configuration not stated)	0	-99*	-28	21	22
Cc1cc(C(=O)OCC(=O)c2cccc3ccccc23)c2ccccc2n1	.	.	.	.	-35*
CCCCn1c(SCC(=O)NCc2ccccc2)nc2ccc(N3CCOCC3)cc2c1=O	35	.	-4	34*	21
N#C/C(=C\c1ccc(-c2ccccc2)o1)C(=O)Nn1cnnc1	-69*	-1	-3	0	-10
CC(C)(C)OC(=O)NCCCC[C@H](NC(=O)c1[nH]cnc1C(=O)Nc1ccc(CNC(=O)OC(C)(C)C)cc1)C(=O)OC(C)(C)C	94	-3	-2	18	2
C/C(=N\O)c1oc2ccc3c(C)cc(=O)oc3c2c1-c1ccccc1	.	.	.	.	4
Cc1ccc(N2NC(=O)/C(=C/c3ccc(-c4ccc(Cl)c(C(=O)O)c4)o3)C2=O)cc1C	27	-17	-15	-1	-2
Cn1c(=O)cc(SCC(=O)NCCN2CCN(c3ccccc3F)CC2)c2cc(Cl)ccc21	-63*	2	1	-4	-2
Oc1cc(O)cc(/C=C/c2ccc(O)c(O)c2)c1	12	-53*	-53*	3	10
NC(=O)NC(Cc1ccccc1)C(=O)N1CCN(S(=O)(=O)c2ccc(Cl)cc2)CC1 (configuration not stated)	-68*	0	0	-6	-3
Cn1c(=O)c(=O)n(C)c2cc([N+](=O)[O-])c([N+](=O)[O-])cc21	-11	-10	2	0	7
O=c1[nH]c2cc3c(cc2cc1CN(Cc1cccs1)Cc1nnnn1Cc1ccco1)OCCO3	?	-83*	-27	-1	4
Cc1ccc2nc(/C(C#N)=C/c3ccc(O)c(O)c3)[nH]c2c1	?	-69*	3	2	26
CC(=O)N(Cc1ccc(F)cc1)C1=C(NCCc2ccccc2)C(=O)c2ccccc2C1=O	-54*	-4	-21	4	24
O=C(CSc1nnc(SCc2ccccc2)s1)N/N=C/C=C\c1ccco1	4	-82*	-22	13	1
Cn1c(=O)c2c(nc(N3CCN(c4ccccc4)CC3)n2Cc2ccc(F)cc2)n(C)c1=O	.	.	.	.	2
COc1ccc(NC(=O)c2ccc(Cl)nc2)cc1S(=O)(=O)N1CCOCC1	10	-5	2	1	-2
CCn1c(=O)c2ccccc2n(Cc2cccc([N+](=O)[O-])c2)c1=O	?	-4	2	10	-35*
COCCNC(=S)N(C)[C@H]1C[C@H]2c3cc(Oc4ccccc4C)ccc3CCN2C(=O)[C@H]1[C@H](C)O	-2	9	-6	5	-20
CC(C)CNC(=O)NC(=O)CNC(C(=O)N(C)C)c1ccccc1 (configuration not stated)	.	.	.	.	-1
Cc1cccc(OCC(=O)Nc2cccc(C(=O)Nc3ccccc3C(=O)O)c2)c1C	.	.	.	.	12
Cn1nnnc1SCC(=O)Nc1nc(-c2ccccc2)c(-c2ccccc2)o1	-53*	-7	7	-7	-6
N#Cc1nc(Nc2cc(F)cc(F)c2)c2ncn(CCO)c2n1	.	.	.	.	1
COc1ccc(NC(=O)COc2ccc3c(=O)c(Oc4ccc(F)cc4)coc3c2)cc1	.	.	.	.	0
SMILES	D3 antag	PI5P4Ka inh	PI4K2A block	D3 ag	LDHA inh
CN(C)CCn1c(NC(=O)c2ccc(Cl)cc2)nc2ccccc21	-57*	.	-5	-24	-1
CC(C)(C)NC(=O)C(c1ccncc1)n1c(=O)c(-c2ccco2)nc2ccccc21 (configuration not stated)	10	-18	-2	9	4
CN(C)CCCCC#N	.	.	.	.	-2
Cc1nc(-c2ccc(C(=O)Nc3ccccc3F)cc2)cs1	-1	-20	-60*	1	-15
CCN(CC)CCCOc1ccc(C)cc1Br	-75*	-1	-2	1	-17
Cc1ccccc1CS(=O)(=O)Cc1ccc(C(=O)Nc2cccc(Cl)c2F)o1	.	.	-2	.	.
COc1ccccc1C1CCN(Cc2cccc([N+](=O)[O-])c2)CC1	-95*	0	0	-23	0
CCn1c(=O)cc(OCC(=O)NCCCN2CCC(C)CC2)c2ccccc21	?	.	-1	-49	-1

Assay outcomes: PubChem BioAssay, National Center for Advancing Translational Sciences (NCATS)
